# Screens (PubChem)
# p53null 32C tox: qHTS Screen for Compounds that Selectively Target Cancer Cells with p53 Mutations: Cytotoxicity of p53 Null Cells at the Permissive Temperature; H1299-neo p53 null cells, ATP luminescence, 24 h, 32C; Potency, µM (series often up to 46.1 µM), most hits filed as cytotoxic; 55,000 tested, 0.62% active; note: nearly all actives have a fitted effect of over 55% in size
#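 H1299-neo, 600 cells/well; overnight 37C; cpd up to 46 uM, 24 h at 32C; ATPlite luminescence after 20 min RT; normalized to DMSO (0%) and tamoxifen 100 uM (100% kill); Hill-fit AC50.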
# PMP22 txn: Cell-based coincidence reporter assay to measure PMP22 gene transcription in S16 Pmp22-F2sN cells - Primary screen; S16 Pmp22-F2sN Schwann cells, FLuc/NLuc coincidence luminescence, 24 h; Potency, µM (series often up to 57.5 µM), usual class: inhibitors; 43,000 tested, 2% active; active = clear falling dose curves in both reporters; inconclusive = both reporters move, but less clearly or upward; inactive = either reporter flat; the % is the NLuc reporter signal
#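 Luminescent read-out of sequential FLuc and NLuc signals from a reporter embedded in the Pmp22 3' UTR of S16 Schwann cells, taken after 24 h compound exposure at 37C; compounds reducing both signals score as inhibitors of expression.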
# OvCa metastasis: Primary qHTS assay for Inhibitors of ovarian cancer metastasis using an organotypic tumor microenvironment (TME) model. SKOV3ip1-GFP adhesion/invasion on 3D omental model, fluorescence. Potency, µM (highest dose often 45.8 µM), most hits filed as inhibitors. 46,000 tested, 0.1% active. AID 1963576, 2024; note: nearly all actives have a fitted effect of over 65% in size
#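 A 3D layer of primary human omental fibroblasts, mesothelial cells, fibronectin and collagen I, grown 48 hr, received SKOV3ip1-GFP cells in serum-free medium plus compounds at 0.36-46 umol/L. After 2 hr RT and 16 hr 37 C, fixed adherent GFP cells were counted; normalized to DMSO and tomatine.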
# p53null 39C tox: qHTS Screen for Compounds that Selectively Target Cancer Cells with p53 Mutations: Cytotoxicity of p53 Null Cells at the Nonpermissive Temperature | H1299 p53-null (neo) cells, 39C, ATPlite viability, 24 h | Potency, µM (series often up to 46.1 µM), most hits filed as cytotoxic | 55,000 tested, 0.97% active; note: nearly all actives have a fitted effect of over 50% in size
#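 Concentration-response (up to 46 uM) was run for 24 h at the nonpermissive 39C on H1299-p53A138V or H1299-neo cells. ATP content was measured with ATPlite luminescence. AC50 values were Hill-modeled after normalizing between DMSO and 100 uM tamoxifen killing.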
# S16 F2sN tox: Cell viability qHTS assay in S16 Pmp22-F2sN cells; S16 Pmp22-F2sN Schwann cells viability, CellTiter-Glo, 24 h; Potency, µM (doses to about 57.5 µM), usual class: cytotoxic; 43,000 tested, 0.48% active; note: nearly all actives have a fitted effect of over 65% in size
#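 Used to flag compounds lowering reporter output through toxicity, this quantitative HTS measures ATP-based CellTiter-Glo luminescence in S16 Pmp22-F2sN Schwann cells after 24 h compound exposure at 37C.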
# pS6 MEF inh: Acumen qHTS Assay for Inhibitors of the mTORC1 Signaling Pathway in MEF (Tsc2-/-, p53-/-) Cells: Sytravon. Potency, µM (top dose mostly 38.3 µM), actives largely listed as inhibitors. Tsc2-/- p53-/- MEF, phospho-rpS6 immunofluorescence/PI, 24 h. 44,000 tested, 0.78% active; note: nearly all actives have a fitted effect of over 50% in size
#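 Readout is phospho-S6 Alexa 488 signal normalized to PI per well, reported as % active cells with thresholds set from rapamycin (7.5 nM) and DMSO controls. Cells: Tsc2-/-, p53-/- MEFs, 24 hrs compound at 37 C; PI cell number serves as viability.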
# NLuc saturating: Biochemical NLuc saturation counterscreen for small molecule modulators of PMP22 gene expression - Nano-Glo assay; shares compounds with PMP22 txn; Potency, µM (top dose mostly 57.5 µM), actives largely listed as inhibitors; 690 tested, 4% active; Secreted NLuc enzyme (filtered S16 cell medium), Nano-Glo luminescence
# NLuc Km ctr: Biochemical coelenterazine-based NLuc counterscreen for small molecule modulators of PMP22 gene expression - Km assay | shares compounds with PMP22 txn | Potency, µM (top dose mostly 57.5 µM), most hits filed as inhibitors | 690 tested, 5% active | secreted NLuc enzyme, coelenterazine luminescence, Km conditions
# FLuc counter: Biochemical FLuc counterscreen for small molecule modulators of PMP22 gene expression. shares compounds with PMP22 txn. purified P. pyralis FLuc, luminescence, 10 min. Potency, µM (doses to about 57.5 µM), usual class: inhibitors. 690 tested, under 10 active
# Target sequence (P08659 whole entry, looked up): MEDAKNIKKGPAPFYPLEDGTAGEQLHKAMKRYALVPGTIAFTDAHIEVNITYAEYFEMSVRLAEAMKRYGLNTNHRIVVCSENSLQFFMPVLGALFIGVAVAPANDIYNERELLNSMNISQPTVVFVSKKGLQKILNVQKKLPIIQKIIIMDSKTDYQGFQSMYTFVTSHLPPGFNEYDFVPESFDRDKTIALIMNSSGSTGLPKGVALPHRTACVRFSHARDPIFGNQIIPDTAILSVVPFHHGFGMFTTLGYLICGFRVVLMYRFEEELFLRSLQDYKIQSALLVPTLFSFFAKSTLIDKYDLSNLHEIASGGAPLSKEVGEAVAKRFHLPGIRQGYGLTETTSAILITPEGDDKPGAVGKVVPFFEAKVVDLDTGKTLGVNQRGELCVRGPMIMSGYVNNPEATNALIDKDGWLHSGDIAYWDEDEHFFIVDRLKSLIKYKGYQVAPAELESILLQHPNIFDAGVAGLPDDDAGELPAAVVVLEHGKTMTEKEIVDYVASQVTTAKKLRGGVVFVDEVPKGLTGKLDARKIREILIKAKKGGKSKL
# S16 viab conf: Cell viability qHTS assay in S16 Pmp22-F2sN cells - Confirmatory screen. shares compounds with PMP22 txn. S16 Schwann cells viability, CellTiter-Glo ATP luminescence, 24 h. Potency, µM (series often up to 57.5 µM), hits mostly cytotoxic. 690 tested, 7% active
# PMP22 txn conf: Cell-based coincidence reporter assay to measure PMP22 gene transcription in S16 Pmp22-F2sN cells - Confirmatory screen | 690 tested, 22% active | Potency, µM (doses to about 57.5 µM), hits mostly inhibitors | shares compounds with PMP22 txn | S16 Schwann cells Pmp22-F2sN, dual luciferase, 24 h; active = clear falling dose curves in both reporters; inconclusive = both reporters move, but less clearly or upward; inactive = either reporter flat; the % is the FLuc reporter signal
# PMP22 prot conf: Cell-based HiBiT reporter assay to measure PMP22 protein expression in S16 Pmp22-HiBiT cells - Confirmatory screen. shares compounds with PMP22 txn. S16 Schwann cells Pmp22-HiBiT, luminescence, 48 h. Potency, µM (highest dose often 27.9 µM), actives largely listed as inhibitors. 95 tested, under 10 active
# Target sequence (P25094 whole entry, looked up): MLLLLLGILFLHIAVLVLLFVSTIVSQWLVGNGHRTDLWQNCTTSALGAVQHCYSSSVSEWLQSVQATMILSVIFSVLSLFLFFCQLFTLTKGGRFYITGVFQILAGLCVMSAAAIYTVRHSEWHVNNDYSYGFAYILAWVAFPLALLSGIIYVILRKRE
# Numbers stand for hits; i = inactive; ? = inconclusive; nt = no result given. This is a sample that favours compounds with a hit; in the whole collection about 3% have one here. Unless noted, calls come from the whole dose curve; as a rule, active = well fitted curve in the direction sought with a large enough effect; inconclusive = small, poorly fitted or top-dose-only effect, or another doubt; inactive = no such curve, though single readings can be large; an effect the other way counts as inactive or inconclusive.
SMILES,p53null 32C tox,PMP22 txn,OvCa metastasis,p53null 39C tox,S16 F2sN tox,pS6 MEF inh,NLuc saturating,NLuc Km ctr,FLuc counter,S16 viab conf,PMP22 txn conf,others
O=C(Cn1c(-c2cccs2)cc2cc(F)ccc21)NCCCN1CCN(c2ccc(F)cc2)CC1,i,?,i,i,i,i,nt,nt,nt,nt,nt,PMP22 prot conf=i
CC1CCN(C(=O)CSc2nnc(NC(=O)Nc3ccccc3)s2)CC1,i,19µM,i,i,i,i,?,?,?,?,i,
CCc1ccc(NC(=O)c2ccc3c(c2)c(C)c(C)n3Cc2ccccc2)cc1,i,?,i,i,i,i,i,i,?,i,?,
COc1cccc(NC(=O)N(Cc2cn(C)c3ccccc23)C2CCCCC2)c1,i,10µM,i,?,?,i,?,?,i,i,?,
O=C1NC(=O)C(=Cc2ccc3nccc(-c4ccncc4)c3c2)S1,nt,nt,i,nt,nt,nt,nt,nt,nt,nt,nt,
Cc1cnc(Nc2ccc(N3CCN(C)CC3)cc2)nc1Nc1cccc(S(=O)(=O)NC(C)(C)C)c1,nt,nt,i,nt,nt,nt,nt,nt,nt,nt,nt,
CCC(=O)C1=C(c2cccc([N+](=O)[O-])c2)N(C(=O)CC)n2c(nnc2-c2ccccc2)S1,i,3µM,i,i,i,i,?,?,i,i,11µM,PMP22 prot conf=i
CCN(CC)C(=O)c1sc2c(c1C)c(=O)n(-c1ccccc1)c(=O)n2Cc1cc(=O)n2ccccc2n1,i,11.5µM,i,i,i,i,i,i,i,i,i,
NC(=O)c1ccc(N(C(N)=O)c2c(F)cccc2F)nc1-c1ccc(F)cc1F,nt,nt,i,nt,nt,nt,nt,nt,nt,nt,nt,
CC(C)C[C@H](NC(=O)CNC(=O)c1cc(Cl)ccc1Cl)B1OC(=O)CC(CC(=O)O)(C(=O)O)O1 (some centres undefined),nt,nt,i,nt,nt,nt,nt,nt,nt,nt,nt,
COCCCNC(=O)c1ccc(Cn2c(=O)c3ccccc3n(CC(=O)Nc3ccc(C)cc3C)c2=O)cc1,i,?,i,i,i,i,nt,nt,nt,nt,nt,
CCCN(C(=O)c1cc2c(=O)n(CC)c3ccccc3c2s1)c1ccccc1F,i,7.6µM,i,?,i,i,i,?,i,i,?,
CCc1nn(CC(=O)Nc2ccc(NC(C)=O)cc2)c(=O)c2cc3sccc3n12,i,i,i,i,i,i,nt,nt,nt,nt,nt,
Cc1ccc(CN(Cc2ccco2)C(=O)COc2ccc(C)c(C)c2)cc1,i,i,i,i,i,i,nt,nt,nt,nt,nt,
CCCSc1ncc(Cl)c(C(=O)Nc2ccc(S(=O)(=O)N3CCCCC3C)cc2)n1 (centres undefined),i,11µM,i,i,?,i,i,i,i,i,?,
CC1CCCN(S(=O)(=O)c2ccc(N3CCCCS3(=O)=O)cc2)C1 (centres undefined),i,?,i,i,i,i,i,i,i,i,i,
CCc1ccc(C(=O)c2cn(CC(=O)Nc3ccc4c(c3)OCO4)c3ccc(CC)cc3c2=O)cc1,i,12.6µM,i,?,i,i,i,i,i,?,12.2µM,PMP22 prot conf=?
Cc1ccc(NC(=O)N(Cc2cn(C)c3ccccc23)C2CCCCC2)cc1C,i,11.3µM,i,?,?,i,13.7µM,?,?,i,?,
CCCCS(=O)(=O)c1nc(-c2ccc(Br)cc2)cc(-c2ccccc2)c1C#N,i,6.8µM,i,i,?,5.2µM,i,i,i,i,9.3µM,PMP22 prot conf=i
C[N+]1(C)[C@@H]2CC(OC(=O)[C@H](CO)c3ccccc3)C[C@H]1[C@H]1O[C@@H]12 (some centres undefined),nt,nt,i,nt,nt,nt,nt,nt,nt,nt,nt,
COc1nnc(-c2ccc(N3CCCCC3)c(NC(=O)c3ccccc3)c2)c2ccccc12,i,14µM,i,i,?,i,?,?,i,i,?,
CCCN1CCN(CCCNC(=O)c2cc3c(Cl)nc4ccccc4c3s2)CC1,i,13.4µM,i,i,i,i,i,i,i,?,i,
COc1ccc(C(=O)CC2(O)C(=O)N(Cc3cccc(C(F)(F)F)c3)c3ccccc32)cc1 (centres undefined),i,?,i,?,?,?,nt,nt,nt,nt,nt,
COc1ccc(Cl)cc1NC(=O)CCCS(=O)(=O)c1nc(-c2ccc(OC)c(OC)c2)cc(C(F)(F)F)n1,?,5µM,?,?,?,13µM,i,i,i,?,9.3µM,PMP22 prot conf=i
COc1ccc(-n2nc3c(N4CCCC(C(=O)NCCc5ccccc5C)C4)nnc(C)c3c2C)cc1 (centres undefined),i,18µM,i,i,?,i,?,i,i,?,?,
